Source: PubChem BioAssay (National Center for Advancing Translational Sciences (NCATS))
This is one part of a sample in which hits are shown more often than they occur.
ERG Ets-DNA blk – inhibitors of human ERG Ets domain-DNA interaction. P11308. Potency, µM (highest dose often 76.9 µM), for the others: at the top dose FP activity, negative = inhibition, most hits filed as inhibitors. fluorescence polarization, His-ERG Ets domain / labelled DNA. 370,000 compounds, 0.028% hits. AID 624246; active = well fitted inhibition curve with a large enough effect in the polarisation, with a control signal flat; inconclusive = small, poorly fitted or top-dose-only effect, or effect the other way, or a change in a side signal; inactive = no such curve, though single readings can be large or run the other way; the % refers to the polarisation;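 note: polarization taken with two DNA probes labelled with fluorescein and Texas red; potency is the fitted concentration of half-maximal effect; % of control where 0% means no effect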
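His-tagged ERG Ets domain (1 uM in the protein solution; 300mM KCl, 50mM Tris-HCl, 1mM EDTA, 1mM DTT, pH 7.5) received compound, then a probe mix of 5 nM fluorescein-DNA and 100nM Texas-615-DNA. Fluorescence polarization was read for both dyes.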
RGS12 GoLoco inh – blocks human Gai1 binding to RGS12 GoLoco peptide, red readout; 230,000 compounds, 0.44% hits; P63096; Potency, µM (titrated, usually from 61.6 µM), for inactives: at the highest dose activity, negative = inhibition, hits mostly inhibitors; Gai1:RGS12 GoLoco peptide FP, rhodamine, 10 min; active = well fitted inhibition curve with a large enough effect, not every such curve was filed as active; inactive = no such curve, though single readings can be large or run the other way; note: potency is the fitted concentration of half-maximal effect; % is set by controls: 0 for no effect and ±100 for the full control effect; nearly all actives have a fitted effect of over 30% in size
Target sequence (P63096 whole entry, looked up): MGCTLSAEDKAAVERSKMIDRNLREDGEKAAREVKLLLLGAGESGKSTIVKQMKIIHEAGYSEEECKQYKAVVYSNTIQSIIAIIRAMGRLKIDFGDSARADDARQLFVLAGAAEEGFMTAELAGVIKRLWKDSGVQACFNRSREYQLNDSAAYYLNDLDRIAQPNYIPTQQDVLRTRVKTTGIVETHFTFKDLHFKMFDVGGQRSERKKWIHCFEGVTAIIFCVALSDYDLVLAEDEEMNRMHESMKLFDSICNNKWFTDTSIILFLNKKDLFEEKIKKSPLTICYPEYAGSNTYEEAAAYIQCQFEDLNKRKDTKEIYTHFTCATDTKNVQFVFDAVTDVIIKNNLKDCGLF
Menin-MLL TR inh – displaces Texas Red mutant MLL peptide from human menin | 270,000 compounds, 0.23% hits | Potency, µM (series often up to 61.6 µM), for the others: top-dose FP activity change, negative = inhibition, hits mostly inhibitors | O00255 | AID 1768 | Menin + Texas Red MLL mutant peptide, fluorescence polarization; active = well fitted inhibition curve with a large enough effect in the polarisation, with a control signal flat, not every such curve was filed as active; inconclusive = small, poorly fitted or top-dose-only effect, or effect the other way, or a change in a side signal; inactive = no such curve, though single readings can be large or run the other way; the % refers to the polarisation; note: potency is the fitted concentration of half-maximal effect; % of control where 0% means no effect
MLL CXXC-DNA inh – inhibitors of human MLL CXXC domain-DNA interaction | Q03164 | AID 2662 | MLL-CXXC / FITC-HOXA9 DNA fluorescence polarization | Potency, µM (series often up to 115 µM), for inactives: at the top dose activity change, negative = inhibition, usual class: inhibitors | 290,000 compounds, 0.037% hits; active = well fitted inhibition curve with a large enough effect in the polarisation, with a control signal flat, not every such curve was filed as active; inconclusive = small, poorly fitted or top-dose-only effect, or effect the other way, or a change in a side signal; inactive = no such curve, though single readings can be large or run the other way; the % refers to the polarisation; note: potency is the fitted concentration of half-maximal effect
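Fluorescence polarization: 7 uM MLL-CXXC (stock) preincubated 5 min with compounds, then 50 nM fluorescein-HOX-A9 DNA (stock) added; 30 min ambient. Buffer 50 mM Tris-HCl pH 7.5, 50 mM NaCl, 1 mM DTT, 0.05% BSA.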
Menin-MLL FL inh – menin-MLL binding inhibition, fluorescein peptide. Fluorescence polarization, fluorescein-MLL peptide displacement from menin. FP activity change, % at 61.4 µM. 290,000 tested, under 10 active; active = well fitted curve in the direction sought with a large enough effect in the polarisation, not every such curve was filed as active; inconclusive = small, poorly fitted or top-dose-only effect, or effect the other way, or a change in a side signal; inactive = no such curve, though single readings can be large or run the other way; the % refers to the polarisation; note: % of control where 0% means no effect
Starred values were filed as active, the others as inactive.

Screening C[C@@H](O)[C@@H]1C(=O)N2C(C(=O)O)=C([C@H]3CCCO3)S[C@H]12 returned Menin-MLL TR inh -9%, MLL CXXC-DNA inh -11% and Menin-MLL FL inh inconclusive.
O=c1c2ccccc2sn1-c1cc(S(=O)(=O)N2CCOCC2)ccc1N1CCOCC1 was read as RGS12 GoLoco inh 3.5µM*, Menin-MLL TR inh inconclusive, MLL CXXC-DNA inh -19% and Menin-MLL FL inh 5.
COc1ccccc1NC(=O)C(C)Sc1nnc2ccc3ccccc3n12 (centres undefined) was read as ERG Ets-DNA blk 3%.
For OC(c1nc2ccccc2[nH]1)C(O)c1nc2ccccc2[nH]1 (centres undefined) the results were ERG Ets-DNA blk -1%, Menin-MLL TR inh 2%, MLL CXXC-DNA inh 0% and Menin-MLL FL inh -1.
COc1ccc(NC(=O)c2sc3nc4c(cc3c2N)CN(C(C)C)CC4)c(OC)c1 was read as ERG Ets-DNA blk 4%.
Screening CC1(C)CC(N2CCN(Cc3ccccc3)CC2)=CC(=[N+]2CCCCC2)C1 returned ERG Ets-DNA blk -5%, RGS12 GoLoco inh 25µM*, MLL CXXC-DNA inh -6% and Menin-MLL FL inh 0.
`c1ccc2sc(SSc3nc4ccccc4s3)nc2c1` gave RGS12 GoLoco inh 10µM*, Menin-MLL TR inh -2%, MLL CXXC-DNA inh 6% and Menin-MLL FL inh -1.
For Cc1[nH]n(-c2ccccc2)c(=S)c1C=Nc1cccc([N+](=O)[O-])c1 the results were ERG Ets-DNA blk 1%, RGS12 GoLoco inh 13µM*, Menin-MLL TR inh 9%, MLL CXXC-DNA inh -19% and Menin-MLL FL inh 7.
For CC(C)CCC[C@@H](C)[C@@H]1CC[C@H]2C3=CC=C4CC(O)CC[C@]4(C)[C@H]3CC[C@@]21C (some centres undefined) the results were Menin-MLL TR inh -26% and Menin-MLL FL inh inconclusive.
For CCc1ccc(CNC(=O)CN2C(=O)CSc3c2c(C)nn3-c2ccccc2)cc1 the results were ERG Ets-DNA blk 0%.
For Cc1ccc(C(C2=C(O)CC(C)(C)CC2=O)C2C(=O)CC(C)(C)CC2=O)s1 (centres undefined) the results were ERG Ets-DNA blk -5%, RGS12 GoLoco inh 1%, Menin-MLL TR inh -13%, MLL CXXC-DNA inh inconclusive and Menin-MLL FL inh 5.
CC(=O)OCCn1c(C)[n+](CCOC(C)=O)c2cc(Cl)c(Cl)cc21 was read as ERG Ets-DNA blk -7%, RGS12 GoLoco inh 13µM*, Menin-MLL TR inh 23%, MLL CXXC-DNA inh -3% and Menin-MLL FL inh -1.
COc1ccccc1N=Nc1[nH]c2ccc(C)cc2c1O was read as ERG Ets-DNA blk -4%, RGS12 GoLoco inh 3.5µM*, Menin-MLL TR inh inconclusive, MLL CXXC-DNA inh 11% and Menin-MLL FL inh 3.
For Cc1nc(COC(=O)c2cc(O)c3ccccc3c2O)cs1 the results were ERG Ets-DNA blk -5%, RGS12 GoLoco inh 25µM*, Menin-MLL TR inh inconclusive, MLL CXXC-DNA inh -5% and Menin-MLL FL inh 1.
For Cc1cc(NC(=O)CCCN2C(=O)/C(=C/c3cccs3)SC2=S)no1 the results were ERG Ets-DNA blk 3%, RGS12 GoLoco inh 7%, Menin-MLL TR inh 18µM*, MLL CXXC-DNA inh -18% and Menin-MLL FL inh 4.
COc1ccc(-c2cccc(NS(=O)(=O)c3ccc(C)s3)c2)nn1 was read as ERG Ets-DNA blk -3%.
`COc1ccc(C2=Nn3c(nnc3-c3ccc(OC)cc3OC)SC2)cc1` gave Menin-MLL TR inh -27% and Menin-MLL FL inh 0.
CCCCC(=Nc1ccc(N)cc1)C1=C(O)C(C(=O)OC)C(C)(C)CC1=O (centres undefined) was read as ERG Ets-DNA blk inconclusive, RGS12 GoLoco inh 25µM*, Menin-MLL TR inh inconclusive, MLL CXXC-DNA inh -3% and Menin-MLL FL inh 5.
Screening CN(C)c1ccc(NC(=O)CSCc2nc3c(nnn3Cc3ccc(F)cc3)c(=O)[nH]2)cc1 returned ERG Ets-DNA blk 1%, RGS12 GoLoco inh 3.5µM*, Menin-MLL TR inh inconclusive, MLL CXXC-DNA inh -10% and Menin-MLL FL inh inconclusive.
Screening COc1ccc(Cn2ccnc2)cc1Br returned ERG Ets-DNA blk -1%, RGS12 GoLoco inh -3%, Menin-MLL TR inh -26%, MLL CXXC-DNA inh 9% and Menin-MLL FL inh 4.
